Screens from PubChem BioAssay.
Shown are actives, neighbours in structure and some others; about 4.7% of the full set was active somewhere.
TRHR agonist: qHTS for Small Molecule Agonists and Allosteric Enhancers of Human TRH Receptor: Primary Screen for Agonists; activation, % at 2 µM; TRHR cells, calcium flux fluo-8, FDSS agonist mode; 360,000 compounds, 0.18% hits; AID 493084, 2011; Thyrotropin-releasing hormone receptor (Homo sapiens), P34981
Target sequence (P34981 whole entry, looked up): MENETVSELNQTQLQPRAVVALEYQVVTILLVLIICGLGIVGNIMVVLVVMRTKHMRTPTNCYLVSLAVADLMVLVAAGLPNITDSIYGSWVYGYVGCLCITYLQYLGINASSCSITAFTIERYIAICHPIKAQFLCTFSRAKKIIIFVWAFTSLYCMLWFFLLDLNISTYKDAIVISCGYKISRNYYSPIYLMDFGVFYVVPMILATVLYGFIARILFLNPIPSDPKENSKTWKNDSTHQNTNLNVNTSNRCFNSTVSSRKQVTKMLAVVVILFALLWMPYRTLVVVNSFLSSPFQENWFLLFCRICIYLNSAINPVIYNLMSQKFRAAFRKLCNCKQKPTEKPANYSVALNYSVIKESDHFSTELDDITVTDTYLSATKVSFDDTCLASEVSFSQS
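In this calcium-flux screen, cells bearing human TRHR are dye-loaded with fluo-8, baselined for 10 cycles, then exposed to library compounds; positive kinetic calcium responses during the agonist phase mark hits, with TRH as control.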
TRHR PAM: qHTS for Small Molecule Agonists and Allosteric Enhancers of Human TRH Receptor: Primary Screen for Enhancers; TRHR cells, fluo-8 calcium fluorescence, EC20 TRH enhancement; 360,000 compounds, 0.66% hits; Thyrotropin-releasing hormone receptor (Homo sapiens), P34981; enhancement, % at 2 µM; in the data active means enhancement above about 30%
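TRHR-expressing cells loaded with fluo-8 calcium dye were read kinetically (ex 480/em 530) during compound addition, then stimulated with an EC20 of TRH (10 nM final). Enhancement of the Gq-mediated intracellular calcium response was scored.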
D1 potentiator: Potentiators of Human D1 Dopamine Receptor: qHTS; D(1A) dopamine receptor (Homo sapiens), P21728; HEK293 TREx D1 cells, calcium flux, dopamine EC20 potentiation; potentiation, % at 10 µM; 360,000 compounds, 0.036% hits; in the data active means potentiation above about 30%
D1 antagonist: Antagonist of Human D 1 Dopamine Receptor: qHTS. D(1A) dopamine receptor (Homo sapiens), P21728. HEK293 TREx D1 cells, calcium flux, dopamine EC80; stronger effect = lower value. activity change, negative = inhibition, % at 10 µM. 360,000 compounds, 3.2% hits. AID 504652, 2011; in the data active means activity change below about -30%
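Cells carrying a force-coupled, tetracycline-inducible human D1 receptor report calcium flux. Each well gets a 10 s baseline, compound with 180 s monitoring, then an EC80 dopamine stimulus with a second 180 s kinetic read.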
D1 agonist: Allosteric Agonists of the Human D1 Dopamine Receptor: qHTS; activation, % at 2 µM; 360,000 compounds, 1% hits; HEK293 T-REx D1 cells, calcium flux, agonist mode; D(1A) dopamine receptor (Homo sapiens), P21728
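Tetracycline-induced HEK293 TREx D1 cells, force-coupled to calcium signalling, were dye-loaded with a no-wash calcium kit. Compound was pin-added after a 10 s baseline. Fluorescence was read kinetically at 1 cycle/s for 180 s, with calcium rises flagged as agonism.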
A number is an active result; – = inactive; · = no result shown. Unless noted, no stated cut-off is given here; in the data, active means activation above about 30%; inactive means the rest.

SMILES	TRHR agonist	TRHR PAM	D1 potentiator	D1 antagonist	D1 agonist
O=C(Cc1c[nH]c2ccccc12)Nc1cccc(S(=O)(=O)N2CCCCC2)c1	–	–	–	-30.3	–
CCN(CCCNC(=O)c1cc2c(=O)n(C)c3ccccc3c2s1)Cc1ccccc1	–	–	–	-36	–
COc1cc(OC)c(CN2CCC(Cc3ccccc3)CC2)cc1Br	–	–	–	-43	–
O=C(CSc1nnc(-c2ccccc2)c(-c2ccccc2)n1)NC1CCCCC1	–	–	–	–	–
COCCn1c(C)cc(O)c(C(c2ccccc2Cl)N2CCN(c3ccccc3)CC2)c1=O (stereo not given)	–	–	–	–	–
O=C(COC(=O)COc1cccc(C(F)(F)F)c1)Nc1ccc(N2CCOCC2)cc1	–	–	–	-40	–
Cc1ccn2c(C(=O)NNC(=O)Nc3ccc(Cl)cc3)c(C)nc2c1	–	–	–	–	–
C=CCn1c(SCC(=O)O)nc2sc(CC)cc2c1=O	–	–	–	–	–
O=C(CCn1cnnn1)N1CCCC(Nc2ccc(F)cc2)C1 (stereo not given)	–	–	–	-35	–
CCC(CC)C(=O)Nc1ccncc1	–	–	–	-46	–
Cc1cnc(CNC(=O)c2ccc(OC3CCN(C(=O)C4CC4)CC3)cc2)cn1	–	–	–	–	–
COc1ccc2c(c1)O[C@H](c1ccc3c(c1)OCO3)[C@@H](OC(=O)N[C@H]1CCCc3ccccc31)C2=O	–	–	–	-57	–
COc1cc(CN2CCC(Cc3ccccc3)CC2)c([N+](=O)[O-])cc1OC	–	–	–	–	–
O=C(CCc1nc(-c2ccccc2F)no1)NC1CCN(Cc2ccccc2)CC1	–	–	–	-30	31
CC1(C)Cc2c(cnn2-c2ccc(F)cc2)C(NC(=O)CCC(F)(F)F)C1 (stereo not given)	–	–	–	–	–
CC(=O)NC/C(C)=N\Nc1ccc([N+](=O)[O-])cc1	–	–	–	–	35
Cc1ccccc1NC(=O)CCn1nc(-c2ccc(Cl)cc2)c2ccccc2c1=O	–	37	–	–	–
O=C(c1ccc2c(c1)N(Cc1ccc(F)cc1)C(=O)c1ccccc1S2(=O)=O)N1CCC(Cc2ccccc2)CC1	–	–	–	–	–
CC1CCCC(C)N1CC(O)COC1CCC(C(C)(C)C)CC1 (stereo not given)	–	–	–	–	31.0
Cc1ccc(S(=O)(=O)c2cc3cc(C(=O)Nc4ccc(C)cc4C)ccc3oc2=O)cc1	–	31	–	–	–
COc1cccc(CNC(=O)Nc2ccc3c(c2)N(C)C(=O)c2ccccc2S3)c1	–	–	–	–	–
O=C(NCCc1csc(-c2cccnc2)n1)c1cccc2ccccc12	–	–	–	–	–
COc1ccc(C(=O)c2sc3nc(-c4ccccc4)ccc3c2N)cc1	–	–	–	–	158
CCOC(=O)c1[nH]c(Cc2[nH]c(C(=O)OCC)c(C)c2CCC(=O)OC)c(CCC(=O)OC)c1C	–	–	–	-55	–
Cc1sc2ncnc(SCC(=O)N3CCCC(C(F)(F)F)C3)c2c1C (stereo not given)	–	–	–	-38.1	–
SMILES	TRHR agonist	TRHR PAM	D1 potentiator	D1 antagonist	D1 agonist
CSc1nsc2nc(=O)c(/C=C3\C(C)=Nc4ccccc43)c(N)n12	–	–	–	–	–
CCOc1cccc(CC(=O)N2CCc3c([nH]c4ccccc34)C2c2ccc(Cl)cc2)c1OCC (stereo not given)	–	–	–	-86.5	–
CCOC(=O)NC(NC(=S)Nc1ccc(OC)cc1)C(Cl)(Cl)Cl (stereo not given)	–	–	–	-33.9	–
Cc1c(OC(=O)CNC(=O)OC(C)(C)C)ccc2c3c(c(=O)oc12)CCC3	–	–	–	-43	–
O=C(OCc1ccccc1Cl)c1ccc(-c2nnn(Cc3ccccc3)n2)cc1	–	–	–	–	–
CC(=O)Nc1ccc(NC(=O)CSc2ccc(-c3sc(C)nc3C)nn2)cc1	–	–	–	–	–
CC(C)c1ccc(NC(=O)Nc2cc3sccc3n2C)cc1	–	–	–	-37	–
COc1cccc(-c2nnc(NC(=O)c3ccccc3Br)o2)c1	–	–	–	–	–
O=C(Nc1ccc(Oc2ccc(Br)cc2)cc1)C1=CC=CN2CCS(=O)(=O)N=C12	–	–	–	-48	–
CC(C)Cn1c(Cc2ccccc2)n[nH]c1=S	–	–	–	-35.2	32.7
